Source: PubChem
esBAF inh = inhibitors of esBAF chromatin remodeling in mouse ES cells; reporter increase, % at 12.5 µM; Bmi1-luciferase knock-in reporter, 24 h; 100% = twice the neutral-well signal; actives 2% (n = 350,000); in the data active means activation above about 40%;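 further: a rise in the Bmi1 reporter signal indicates esBAF inhibition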
Wnt act = activates Wnt/beta-catenin signaling in a reporter cell assay; activator, plate reader; activation, % at 9.35 µM; actives 1.2% (n = 300,000); AID 743398; in the data active means activation above about 30%, passing the limit was not always enough
MITF TRPM1 HTS = increases MITF-driven TRPM1 promoter luciferase signal. SK-MEL-5 TRPM1-promoter luciferase, 24 h; % of positive control, neutral wells = 0. activation, % at 12.5 µM. actives 0.75% (n = 300,000). AID 588334;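 active means mean activation of at least 80% with every replicate also reaching 80%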
HSF-1 act = increases HSF-1 driven luciferase reporter signal; actives 1.7% (n = 300,000); NIH3T3-HGL HSF-1 luciferase reporter, MG132, 8 h; 100% = twice DMSO control signal; AID 504408; activation, % at 9 µM;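 active means mean replicate activation of at least 50% with a set share of replicates each reaching 50%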
SMARCA2 act = increases SMARCA2 function in MMTV reporter cells; MG213 cells, MMTV-luciferase reporter, dexamethasone, overnight; activation, % at 9.1 µM; actives 1% (n = 370,000); in the data active means activation above about 7.8%
HSF1 inhib = HSF1 inhibition; NIH3T3-HGL HSE-luciferase, MG132-induced, luminescence 8 h; hits give low values; activity change, negative = inhibition, % at 7.5 µM (by protocol); actives 0.77% (n = 300,000);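 active means more than half of replicate wells show activity change below -50%, luminescence cut by over half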;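 further: luciferase reports HSF-1 transcriptional activity via heat shock element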
Ring1 derepress = de-represses Ring1 in mouse ESCs, confirming esBAF inhibition | shares compounds with esBAF inh | mouse ESC E14, Ring1 mRNA RT-qPCR fold change | fold change at 33 µM | 550 tested, under 10 active;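 active means Ring1 gene expression raised more than 2-fold over untreated cells in both replicates at either tested dose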;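 further: Ring1 transcript normalised to actin housekeeping signal by TaqMan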
esBAF Fgf4 qPCR = confirmation of esBAF inhibitors: Fgf4 repression in mouse ESCs; mouse ESC E14, Fgf4 mRNA qPCR fold change; hits give low values; Fgf4 expression fold change at 33 µM; shares compounds with esBAF inh; actives 4% (n = 550); AID 743177;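 active means Fgf4 expression under 0.8 fold of control in both repeat measurements at one or both tested doses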;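 further: Fgf4 transcript normalised to actin in duplex TaqMan qPCR; cells exposed to compound for 24 h before lysis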
esBAF Bmi1 qPCR = de-represses Bmi1 in mouse ESCs, confirming esBAF inhibition; shares compounds with esBAF inh; mouse ESE14 ES cells, Bmi1 mRNA qPCR fold; hits give high values; fold change at 33 µM; 550 tested, under 10 active;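 active means Bmi1 expression fold change above 6 at either tested concentration, seen in replicate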;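 further: higher fold means more Bmi1 de-repression and stronger esBAF inhibition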
A549 tox SP = kills or reduces viability of A549 cells. shares compounds with esBAF inh. A549 cytotoxicity, plate reader. cell viability change % (negative = cytotoxic), % at 25 µM, hits read low. 550 tested, under 10 active. AID 743188; call rule not given here
HepG2 tox SP = HepG2 cell cytotoxicity at single point | AID 743189 | plate reader; hits give low values | actives 4% (n = 550) | activity change, negative = inhibition, % at 25 µM | shares compounds with esBAF inh; in the data active means activity change below about -50%
HEK293 tox SP = HEK293 cell cytotoxicity at single point | activity change, negative = inhibition, % at 25 µM, hits read low | plate reader | shares compounds with esBAF inh | actives 3% (n = 550) | AID 743190; in the data active means activity change below about -38%, passing the limit was not always enough
SMARCA2 act conf = SMARCA2 activation, confirmation screen; shares compounds with SMARCA2 act; MG213 cells, MMTV-luciferase with dexamethasone, luminescence, overnight; MG213 cells expressing E1A, Rb sequestered; DMSO wells 0%, reference activator 100%; activation, % at 9.1 µM; actives 30% (n = 3,500);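 active means activation above its plate's cutoff, the mean activation of tested wells plus 3 SD, cut at about 7.9% in these data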
GAL4-VP16 Luc = GAL4-VP16 reporter activation counter-screen | shares compounds with SMARCA2 act | HEK293 GAL4-VP16 pG5luc reporter, luciferase luminescence; scaled: DMSO wells 0%, SAHA wells 100% | activation, % at 9.1 µM | actives 41% (n = 3,500) | AID 686939;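 active means activation above the solvent-only control well mean plus 3 SD, averaged across control plates, cut at about 5.2% in these data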
Of the large screens only hits and unclear results are named; the others gave an inactive call (follow-up assays come after a bar, where shown). Shown are actives, neighbours in structure and some others; about 4.3% of the full set was active somewhere.

CO[C@H]1CN(C)C(=O)c2ccc(NC(=O)C3CC3)cc2OC[C@H](C)N(C(=O)CN(C)C)C[C@@H]1C	none (no result: Wnt act, MITF TRPM1 HTS, HSF-1 act, SMARCA2 act, HSF1 inhib)
COc1ccc(NC(=O)c2cc(F)cc(F)c2)cc1Cl	esBAF inh 58, Wnt act 56, SMARCA2 act 9.0 (no result: MITF TRPM1 HTS) | Ring1 derepress inactive | esBAF Fgf4 qPCR inactive | esBAF Bmi1 qPCR inactive | A549 tox SP inactive | HepG2 tox SP inactive | HEK293 tox SP inactive | SMARCA2 act conf inactive | GAL4-VP16 Luc inactive
COC(=O)c1sccc1NC(=O)c1ccc(OC)cc1	esBAF inh 76, SMARCA2 act 17 (no result: MITF TRPM1 HTS) | Ring1 derepress inactive | esBAF Fgf4 qPCR inactive | esBAF Bmi1 qPCR inactive | A549 tox SP inactive | HepG2 tox SP inactive | HEK293 tox SP inactive | SMARCA2 act conf inactive | GAL4-VP16 Luc inactive
Cc1nc2cc(NC(=O)N3c4ccccc4CC3C)ccc2n1C (stereo unspecified)	none (no result: HSF-1 act, HSF1 inhib)
CCCNC(=O)Nc1ccc2c(c1)C(=O)N(C)C[C@H](OC)[C@@H](C)CN(C(=O)CC)[C@@H](C)CO2	none (no result: Wnt act, MITF TRPM1 HTS, HSF-1 act, SMARCA2 act, HSF1 inhib)
COc1ccc(S(=O)(=O)NC(N)=NCCc2ccc(OC)c(OC)c2)cc1	SMARCA2 act 10 (no result: esBAF inh, MITF TRPM1 HTS) | SMARCA2 act conf inactive | GAL4-VP16 Luc inactive
COc1ccc(C)cc1C1=Nc2ccccc2C1(C)C	none (no result: esBAF inh, Wnt act)
CCN1C(=O)/C(=C2\C=Cc3ccccc3N2CC)SC1=S	none (no result: Wnt act)
O=C1c2ccccc2CN1c1ccccc1	esBAF inh 55, SMARCA2 act 9.7 (no result: MITF TRPM1 HTS) | Ring1 derepress inactive | esBAF Fgf4 qPCR inactive | esBAF Bmi1 qPCR inactive | A549 tox SP inactive | HepG2 tox SP inactive | HEK293 tox SP inactive | SMARCA2 act conf 11 | GAL4-VP16 Luc 9.8
C[C@@H]1CN([C@@H](C)CO)C(=O)c2cc(NC(=O)c3ccncc3)ccc2O[C@@H](C)CCCCO[C@H]1CN(C)C(=O)c1ccccc1	none (no result: Wnt act, MITF TRPM1 HTS, HSF-1 act, SMARCA2 act, HSF1 inhib)
COc1ccc2c(c1OC)C(=O)OC2Nc1nc(-c2cc3cc(Br)ccc3oc2=O)cs1 (stereo unspecified)	esBAF inh 65, Wnt act 51, MITF TRPM1 HTS 144, SMARCA2 act 9.2 | Ring1 derepress inactive | esBAF Fgf4 qPCR inactive | esBAF Bmi1 qPCR inactive | A549 tox SP inactive | HepG2 tox SP inactive | HEK293 tox SP inactive | SMARCA2 act conf 12 | GAL4-VP16 Luc 7.9
CN1C(=O)c2cc(NC(=O)C3CCCC3)ccc2OC[C@H]2O[C@@H](CC(=O)NCC3CC3)CC[C@@H]21	none (no result: Wnt act, MITF TRPM1 HTS, HSF-1 act, SMARCA2 act, HSF1 inhib)
CC1CCCC(C)N1C(=O)c1cc(-c2ccco2)on1 (stereo unspecified)	none
c1ccc2nc3c(ccc4ccccc43)cc2c1	esBAF inh 70, SMARCA2 act 15 (no result: HSF-1 act, HSF1 inhib) | Ring1 derepress inactive | esBAF Fgf4 qPCR inactive | esBAF Bmi1 qPCR inactive | A549 tox SP inactive | HepG2 tox SP inactive | HEK293 tox SP inactive | SMARCA2 act conf inactive | GAL4-VP16 Luc 7.7
NC(=O)C1CCCN(Cc2ccc(Cl)cc2)C1 (stereo unspecified)	SMARCA2 act 8.3 (no result: Wnt act) | SMARCA2 act conf inactive | GAL4-VP16 Luc inactive
CC1CCCCC1NC(=O)C(Cc1ccccc1)NS(=O)(=O)c1cccs1 (stereo unspecified)	SMARCA2 act 8.7 | SMARCA2 act conf inactive | GAL4-VP16 Luc inactive
COc1cc(-c2nnc(-c3cccs3)o2)cc(OC)c1OC	none (no result: Wnt act)
COc1c(C(=O)NNC(=O)c2ccccc2)csc1Br	esBAF inh 56, Wnt act 39, SMARCA2 act 16 | Ring1 derepress inactive | esBAF Fgf4 qPCR inactive | esBAF Bmi1 qPCR inactive | A549 tox SP inactive | HepG2 tox SP inactive | HEK293 tox SP inactive | SMARCA2 act conf inactive | GAL4-VP16 Luc 7.0
C/C(=N\Nc1nc2ccccc2s1)c1cccs1	Wnt act inconclusive
CO[C@@H](CN(C)S(=O)(=O)c1ccc(C)cc1)[C@@H](C)CN(C(=O)Nc1ccccc1F)[C@@H](C)CO	none (no result: Wnt act, MITF TRPM1 HTS, HSF-1 act, SMARCA2 act, HSF1 inhib)
Cc1cccc(NC(=O)c2ccccn2)c1C	esBAF inh 63, Wnt act 36, SMARCA2 act 8.3 | Ring1 derepress inactive | esBAF Fgf4 qPCR inactive | esBAF Bmi1 qPCR inactive | A549 tox SP inactive | HepG2 tox SP inactive | HEK293 tox SP inactive | SMARCA2 act conf 13 | GAL4-VP16 Luc 8.4
COc1ccc(C2c3c(ncn(CCCO)c3=N)Oc3ccc4ccccc4c32)cc1OC (stereo unspecified)	none (no result: esBAF inh, MITF TRPM1 HTS)
COc1cc(/C=C(\C#N)c2ccccn2)ccc1OCc1ccccc1	none (no result: esBAF inh)
O=C(N/N=C1/CC2C=CCC12)c1ccco1 (stereo unspecified)	SMARCA2 act 8.9 (no result: esBAF inh) | SMARCA2 act conf inactive | GAL4-VP16 Luc inactive
COc1ccc(Nc2nc(C)c(C(C)=O)s2)cc1	esBAF inh 82, SMARCA2 act 8.2 (no result: MITF TRPM1 HTS, HSF-1 act, HSF1 inhib) | Ring1 derepress inactive | esBAF Fgf4 qPCR inactive | esBAF Bmi1 qPCR inactive | A549 tox SP inactive | HepG2 tox SP inactive | HEK293 tox SP inactive | SMARCA2 act conf inactive | GAL4-VP16 Luc 10
COc1ccc(CN(C)C[C@@H]2OCCCC[C@@H](C)Oc3ccc(NS(C)(=O)=O)cc3C(=O)N([C@@H](C)CO)C[C@@H]2C)cc1	none (no result: Wnt act, MITF TRPM1 HTS, HSF-1 act, SMARCA2 act, HSF1 inhib)
Cc1ccc2c(CN(C)Cc3ccccc3)cc(=O)oc2c1	esBAF inh 88, SMARCA2 act 11 (no result: MITF TRPM1 HTS, HSF-1 act, HSF1 inhib) | Ring1 derepress inactive | esBAF Fgf4 qPCR inactive | esBAF Bmi1 qPCR inactive | A549 tox SP inactive | HepG2 tox SP inactive | HEK293 tox SP inactive | SMARCA2 act conf 12 | GAL4-VP16 Luc 11
COc1ccc(-c2cc(C(=O)Nc3ccc(NC(C)=O)cc3)[nH]n2)c(C)c1	esBAF inh 61, SMARCA2 act 9.6 (no result: MITF TRPM1 HTS, HSF-1 act, HSF1 inhib) | Ring1 derepress inactive | esBAF Fgf4 qPCR inactive | esBAF Bmi1 qPCR inactive | A549 tox SP inactive | HepG2 tox SP inactive | HEK293 tox SP inactive | SMARCA2 act conf inactive | GAL4-VP16 Luc inactive
